About 3,300 (1.1%) of roughly 290,000 compounds were called active. The entries come from a sample that favours actives as a whole. Values without a mark were called inactive. Rule as the data show it: active = binding response below about 67% or above about 130%; inconclusive = no clear call, values can overlap the other calls; inactive = in between.
Target: Mitogen-activated protein kinase kinase kinase 2 (Homo sapiens) (UniProt Q9Y2U5)
Assay: wildtype MEKK2 PB1-MEK5 interaction, increase or decrease – biochemical, multiplex bead flow cytometry, Alexa488-MEK5, primary screen (AID 1531)
Conditions: Alexa488-MEK5 binding to MEKK2 WT, at 10 µM, actives lie on both sides

| SMILES | binding response (% of control) |
| --- | --- |
| CN(CCc1ccccc1)c1ccc([N+](=O)[O-])cn1 | 102% |
| CC/S(CC1CC1(Cl)Cl)=N\S(=O)(=O)c1ccc(C)cc1 (centres undefined) | 96% |
| CC1CCC2CCCCC2N1C(=O)c1cc([N+](=O)[O-])cc([N+](=O)[O-])c1 (centres undefined) | 97% |
| CC(=O)N1c2ccc(S(=O)(=O)N3CCCC(C(=O)Nc4cccc(F)c4)C3)cc2CC1C (centres undefined) | 106% |
| O=C(CN1C(=O)c2cccnc2Oc2ccc(Cl)cc21)NCCc1ccccc1 | 101% |
| O=C(NC1CCN(Cc2ccccc2)CC1)c1cc(Br)c(Br)[nH]1 | 140% (active) |
| Cc1ccc2c(C)c(C(=O)N(C)Cc3ccncn3)oc2c1C | 98% |
| CCC1=NN2C(=N)/C(=C/c3cc(C)n(-c4ccccc4)c3C)C(=O)N=C2S1 | 98% |
| CSc1nc2ccc(S(=O)(=O)N3CCc4ccccc43)cc2s1 | 98% |
| CSc1ccc(/C=N/N2CCN(Cc3ccccc3Cl)CC2)cc1 | 99% |
| O=C(NC1CCN(Cc2ccccc2)CC1)c1c(F)cccc1F | 113% |
| CC(C(=O)N1CCN(c2ccccc2F)CC1)c1ccc([N+](=O)[O-])cc1 (centres undefined) | 111% |
| Cc1noc(C)c1S(=O)(=O)Nc1ccc(C(=O)O)cc1 | 100% |
| CCN1C(=NCC(C)C)N[C@@H](CCc2ccccc2)[C@H](C(=O)NCC(C)C)[C@H]1C | 103% |
| Clc1ccccc1-c1cc(COc2ccc3ccccc3c2)no1 | -1% (active) |
| Cc1ccc(S(=O)(=O)N(C)CC(=O)NCCc2c[nH]c3ccccc23)cc1 | 107% |
| Cc1ccc2nc(N(CCN(C)C)C(=O)C3=COCCO3)sc2c1 | 113% |
| O=C(CC1SCCNC1=O)Nc1ccc(Cl)cc1 (centres undefined) | 87% |
| CCCCc1nnc(NC(=O)CSc2nc(C)cc(=O)[nH]2)s1 | 99% |
| CCCn1c(=N)n(CC(=O)c2ccc(Cl)c(Cl)c2)c2ccccc21 | 139% (active) |
| Cc1cc(C)c2nc(N(CCN(C)C)C(=O)/C=C/c3cccs3)sc2c1 | 165% (active) |
| Cc1cc(C(=O)NCCCc2ccccc2)no1 | 99% |
| C#CCOCCOCCOCCNc1nc(N2CCN(C(=O)C(Cc3ccc(O)cc3)n3cc(C(N)CC(C)C)nn3)CC2)nc(N2CCN(C(=O)C(Cc3ccc(O)cc3)n3cc(C(N)C(C)CC)nn3)CC2)n1 (centres undefined) | 147% (active) |
| CCCCOC(=O)c1ccc(N2C(=O)CC(N3CCN(C/C=C/c4ccccc4)CC3)C2=O)cc1 (centres undefined) | 176% (active) |
